These targets were tested with Nc1nc2[nH]cc(CCc3ccc(C(=O)N[C@@H](CCC(=O)O)C(=O)O)cc3)c2c(=O)[nH]1 [Pemetrexed] (assay: fraction of microhomology deletions among edited reads; higher = more MH deletions). Details: mESC; 2uM; 72 h treatment, harvest day 5.

| Target | fraction of microhomology deletions among edited reads |
| --- | --- |
| 32.0 (DMSO control at this site: 1-bp insertion 0.03, MH deletion 0.85, edited 0.898) AGAAGTCCAGGATCAGGGGGACTGGGGTCGGGAGGGTGGGGCAGGAAGGAAGCCAGAATCA | 0.928 |
| 26.0 (DMSO control at this site: 1-bp insertion 0.518, MH deletion 0.262, edited 0.026) AGGGCGCGCCCCACGCACTCTGCGGCAAGTCCCTCTGCGGCAAGTCCTCGGCCCGGAAGAC | 0.44 |
| 34.0 (DMSO control at this site: 1-bp insertion 0.184, MH deletion 0.385, edited 0.103) ATTATAGGACCCTGAGGGAGCAGAGATGTGGGAATGGGGGCCGAGCCAATTGTGATGTAAG | 0.413 |
| 18.0 (DMSO control at this site: 1-bp insertion 0.114, MH deletion 0.789, edited 0.094) GCGCAAGTGCATAAGTTTTTCTTAAGGCGTGCCTTTAAGGCGTGCCTTTGTCGGTCCTGGA | 0.78 |
| 41.0 (DMSO control at this site: 1-bp insertion 0.022, MH deletion 0.754, edited 0.115) AAAGAGACAGCAGGTATGAATCCATCTTCCTGACCCTTGGGACCAGCCGGGGCAGTGAAGC | 0.678 |
| 47.0 (DMSO control at this site: 1-bp insertion 0.095, MH deletion 0.585, edited 0.118) GAGTGGTCCCGAGCCAGGAACTGTGTGTGTTGCAGGGGGGCAGTAACTCCCCAACTCCCTC | 0.503 |
| 35.0 (DMSO control at this site: 1-bp insertion 0.01, MH deletion 0.72, edited 0.098) CCACTTTTAGAGAGGGTGAAAATCATCAGTTATCATCAGGGCAACAAATTGCTTTCTCCTA | 0.794 |
| 16.0 (DMSO control at this site: 1-bp insertion 0.172, MH deletion 0.29, edited 0.05) CGGACTGCACACATGGGTAGGATCGTGCACGCGAGGTAGGATCGTGCACGCGAAGTTATTC | 0.279 |
| 19.0 (DMSO control at this site: 1-bp insertion 0.121, MH deletion 0.101, edited 0.057) TCTGCAGGGGTCGGAACCCGGGGGCTAGGGCTATCCCGGGGGCTAGGGCTATTAGCGAACC | 0.187 |
| 22.0 (DMSO control at this site: 1-bp insertion 0.573, MH deletion 0.229, edited 0.045) CTGATGGTTGAAGGATTTAGCCGGGGTCCTAGACGCCGGGGTCCTAGACGAAAGGGCCACG | 0.267 |
| 38.0 (DMSO control at this site: 1-bp insertion 0.063, MH deletion 0.487, edited 0.17) GGGCTGGGTGCTAAAATGAGGAGCTCCAAGAAGACTGAGGTGAACCTGGAGGCCCCTGAGC | 0.548 |
| 5.0 (DMSO control at this site: 1-bp insertion 0.214, MH deletion 0.567, edited 0.105) CGCTGACCCGAGACCTACGCGAACCGAAATCGGCGACCGGTGCGCAAGCAGGGCTGGCGTC | 0.565 |
| 1.0 (DMSO control at this site: 1-bp insertion 0.521, MH deletion 0.323, edited 0.141) GTGTCACAGTGCACGAGTGACGGGATAATGTGCTGACAGGTAATTGATAGGCTTCCAACTT | 0.342 |
| 0.0 (DMSO control at this site: 1-bp insertion 0.463, MH deletion 0.339, edited 0.14) AGGATTACCGAGACCTACGCGAACCGAAATCGCTGTCCGGTGCGCAAGCAGGGCTGGCGTC | 0.346 |
| 3.0 (DMSO control at this site: 1-bp insertion 0.109, MH deletion 0.149, edited 0.09) TGCTAGCGCCCCCACAAAGCGGACCAGCCAGCACTATAGGGAATAAGGCCAACTTGCACCC | 0.171 |
| 7.0 (DMSO control at this site: 1-bp insertion 0.128, MH deletion 0.374, edited 0.098) TACTCAACCGAGACCTACGCGAACCGAAATCGTATGCCGGTGCGCAAGCAGGGCTGGCGTC | 0.536 |
| 39.0 (DMSO control at this site: 1-bp insertion 0.328, MH deletion 0.371, edited 0.204) CTGCACAGTCACTTAGGATAGGAGAAGATGATGTATAGGGTTTAGTGGGAGATGTTGCAAG | 0.407 |
| 21.0 CGATTGAGAGTCAAACGGGCCAGAAAACTCCGGGAACGGGCCAGAAAACTCCGGGGCATGG | 0.186 |

| Target | fraction of microhomology deletions among edited reads |
| --- | --- |
| 25.0 (DMSO control at this site: 1-bp insertion 0.017, MH deletion 0.774, edited 0.143) GGGCCTGAATGGTGTGGACATCTACTCGCTGGTGAGCTGGTGACTGAAAACATTCAGTGGC | 0.744 |
| 40.0 (DMSO control at this site: 1-bp insertion 0.072, MH deletion 0.192, edited 0.189) GCGAATCAACTGTTCAACAACAGCAGCAGCCACCTGGAGGACTACAGTGGCCTGTCCGTGT | 0.169 |
| 42.0 (DMSO control at this site: 1-bp insertion 0.145, MH deletion 0.655, edited 0.132) GGGCTAAACCTATGAGCACAGTAGAACTAAGGGTGGGTGGTGTAGCTAAAGAACTTGACCA | 0.634 |
| 28.0 (DMSO control at this site: 1-bp insertion 0.035, MH deletion 0.77, edited 0.142) TGGTTCTTCCTTTGTAGAGAGTGTTCATCTGGGAATCTGGGACTTGGATGAGACAATCATT | 0.737 |
| 2.0 (DMSO control at this site: 1-bp insertion 0.364, MH deletion 0.356, edited 0.125) GGTGCCCCCGAGACCTACGCGAACCGAAATCGATGTCCGGTGCGCAAGCAGGGCTGGCGTC | 0.408 |
| 4.0 (DMSO control at this site: 1-bp insertion 0.146, MH deletion 0.523, edited 0.125) ACGCCTTAGTGCACGAGTGACGGGATAATGTGGTCTCAGGTAATTGATAGGCTTCCAACTT | 0.504 |
| 46.0 TTAAGAGCAATGTTCACGCAACTTGAAATTATATCTGTGGTCTTCAAATTGTCTTTTGTCA | 0.431 |
| 31.0 (DMSO control at this site: 1-bp insertion 0.315, MH deletion 0.329, edited 0.026) ACCTCCACAGGCTGGGTGGCCCGGAGGCTGGGCGGCCCGGAGGCTGGGCTGGGCGAGTATC | 0.605 |
| 29.0 (DMSO control at this site: 1-bp insertion 0.084, MH deletion 0.745, edited 0.133) TTGATGAACTTCCTCTTCTTCTCATGTCTCCGGTCTCCGGTAGGCCACGTGCATGGCCACT | 0.691 |
| 8.0 GCATGCGTGTTTTGGGACAATGTAGTATACATTTGGGAGGCTCTCAGCTTTTCCCAATAAA | 0.127 |
| 17.0 (DMSO control at this site: 1-bp insertion 0.112, MH deletion 0.348, edited 0.058) CCATAGCGCGATAAATATGACGGCTCATCCTGTATGACGGCTCATCCTGTATCAACTGTCC | 0.474 |
| 45.0 (DMSO control at this site: 1-bp insertion 0.017, MH deletion 0.666, edited 0.101) TTACACAGCATGAACTGCTAGGTGATGATGTCAGATTCGGTTTTACTAACTTCTCCAAAAA | 0.574 |
| 30.0 (DMSO control at this site: 1-bp insertion 0.074, MH deletion 0.67, edited 0.142) GAGCTGGCATGAGTATTTGTGCCACATGGCTCCCACATGGCTCCACATGCAAGTTTGAAAC | 0.644 |
| 44.0 (DMSO control at this site: 1-bp insertion 0.181, MH deletion 0.512, edited 0.123) ACACATACCTTCTTCGAGGCAGCCAGCATGATGAGACAGGTCTCCCACAAACACATCGTGT | 0.583 |
| 20.0 (DMSO control at this site: 1-bp insertion 0.349, MH deletion 0.138, edited 0.084) TACAGGTGTAGACTGGTTACGTGGCTGCGGAATTGACTGGTTACGTGGCTGCGGAATTTTG | 0.263 |
| 43.0 (DMSO control at this site: 1-bp insertion 0.134, MH deletion 0.714, edited 0.104) AGTTTAACTTACTCCGGCCAAAAAAGAACTGCACCTCTGGAGCGGGTTAGTGGTGGTGGTA | 0.625 |
| 33.0 (DMSO control at this site: 1-bp insertion 0.008, MH deletion 0.771, edited 0.112) CATTAAGAGCAGCTGCCGGCCCCCAAGTGGACAGAGCTGGCCCTGCTGATTCAACAGTGCA | 0.682 |
